Bioassay records: PubChem, National Center for Advancing Translational Sciences (NCATS)
CHX counter – Cycloheximide Counterscreen for Small Molecule Inhibitors of Shiga Toxin | 12% of 300,000 active | max response, % | cell reporter, cycloheximide protein synthesis inhibition counterscreen; in the data active = max response mostly above about 13%, no sharp cut-off; inactive = mostly below about 14%; also: read at 38.3 µM for the half of the compounds with a filed dose; 0% is about no effect
SARS PLP yeast – qHTS of Yeast-based Assay for SARS-CoV PLP; S. cerevisiae expressing SARS-CoV PLpro, growth rescue; Potency, µM (top dose mostly 32.9 µM), inactives show at the highest dose activity, positive = growth rescue, actives largely listed as activators; 0.19% of 330,000 active; AID 485353, 2010; calls by dose curve; also: potency is read from the fitted curve at half-maximal effect; 0% is about no effect; nearly all actives have a fitted effect of over 55% in size
NS1 function inh – qHTS Assay for Inhibitors of Influenza NS1 Protein Function. Potency, µM (doses to about 46.1 µM), inactives show at the top dose activity, positive = more growth. 0.4% of 270,000 active; calls by dose curve; also: potency is read from the fitted curve at half-maximal effect; actives are rising curves; nearly all actives have a fitted effect of over 50% in size
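OD600 was taken as the measure of yeast growth restored by compound in an NS1-expressing S. cerevisiae strain. Cells had been washed out of glucose medium and diluted 1:100 into galactose -URA medium, pH 6.0.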
Pf growth 48h – Primary qHTS for delayed death inhibitors of the malarial parasite plastid, 48 hour incubation | P. falciparum luciferase growth in erythrocytes, 48 h | Potency, µM (series often up to 28.7 µM), for the others: top-dose activity change, negative = inhibition, hits mostly inhibitors | 5.9% of 310,000 active | AID 504832, 2011; also: potency is read from the fitted curve at half-maximal effect; % is scaled to controls: 0 for no effect and ±100 for the full control effect
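Here the parasites carry a stable luciferase gene and grow inside erythrocytes in Albumax-based RPMI medium with compound for one erythrocytic cycle. Activity is scored as loss of luminescent signal.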
Pf growth 96h – Primary qHTS for delayed death inhibitors of the malarial parasite plastid, 96 hour incubation; 6.9% of 320,000 active; Potency, µM (doses to about 28.7 µM), for the others: at the highest dose activity change, negative = inhibition, hits mostly inhibitors; P. falciparum luciferase reporter growth, 96 h; also: potency is read from the fitted curve at half-maximal effect; % is scaled to controls: 0 for no effect and ±100 for the full control effect
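P. falciparum expressing integrated firefly luciferase grown in erythrocytes (2% hematocrit, 0.05% parasitemia final) with compounds for 96 hours at 37 C, 5% CO2. Growth inhibition read as loss of luminescence after adding luciferase detection reagent.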
Shiga inhibitor – A qHTS for Small Molecule Inhibitors of Shiga Toxin | 9.2% of 290,000 active | inhibition, % at 38.7 µM | AID 2315, 2010 | Vero cells, Shiga toxin protein synthesis inhibition reporter; in the data active = inhibition mostly above about 28%, no sharp cut-off; inactive = mostly below about 43%; also: 0% is about no effect
* hit, by the source's call; ? = inconclusive; . = not tested or not shown; [ ] = dose if it differs, or a comment. This is a sample that favours compounds with a hit; in the whole collection about 21% have one here. Unless noted, calls follow the shape of the dose curve; as a rule, active = well fitted inhibition curve with a large enough effect; inconclusive = small, poorly fitted or top-dose-only effect, or another doubt; inactive = no such curve, though single readings can be large or run the other way.

SMILES | CHX counter | SARS PLP yeast | NS1 function inh | Pf growth 48h | Pf growth 96h | Shiga inhibitor
C#CCOCCOCCOCCNc1nc(N2CCOCC2)nc(N2CCN(C(=O)CCCCCCCCCCNC(=O)[C@@H]([C@H](C)CC)n3cc(CCCCCN)nn3)CC2)n1 | . | -2.3% | . | 1.17µM* | 0.828µM* | .
CCN1CCN(CCCNC(=O)c2ccccc2NC(=O)C2=C(C)OCCS2)CC1 | 3.9 | -11.4% | 4.5% | -30.8% | ? | -9.3
CC1CCc2cc(F)cc3c(O)c(C(=O)NCc4ccco4)c(=O)n1c23 (stereo not drawn) | -1.8 | -5.9% | 12.7% | 2.4% | 7.6% | -6.2
CC/C(=N\Nc1ccnc2cc(Cl)ccc12)c1ccc(O)cc1 | -5.4 | -8.1% | -40.3% | 1.65µM* | 1.31µM* | 17.6
O=C(CSc1ccc(Cl)cc1)OCC(=O)N1CCN(c2ccccc2)CC1 | . | -0.9% | . | 0.9% | 23.0% | .
CCCOc1ccc(-c2c(C(=O)N/N=C/c3ccc(OC)cc3)nnn2-c2nonc2N)cc1 | 1.1 | 4.3% | 11.1% | 1.4% | -2.6% | 14.8
Cc1ccccc1N/N=C/c1c(C)nc2ccccn12 | -2.9 | -3.4% | -5.4% | 9.28µM* | ? | -5.4
CCCCCCCCN=C(N)c1ccc(C(=O)OCC2CCCCC2)cc1 | -17.7 | . | . | . | . | -18.1
O=C(CN1CCN(c2ccc(O)cc2)CC1)Nc1cc([N+](=O)[O-])ccc1Cl | 6.3 | 20.8% | 17.4% | 13.1% | ? | -7.1
Cc1ccc(NC(=O)CCS(=O)(=O)c2ccccc2)cc1S(=O)(=O)N1CCCCCC1 | . | 1.9% | . | -0.2% | ? | .
CN1CCN(C2Cc3ccccc3Sc3ccc(Cl)cc32)CC1 (stereo not drawn) | . | . | -34.8% | 13.1µM* | 16.9µM* | .
CC(C)(C)OC(=O)CN1C(=O)C(Sc2n[nH]c(-c3ccccc3)n2)CCc2ccccc21 (stereo not drawn) | -3.7 | -16.9% | 18.4% | ? | 1.47µM* | -10.1
CCCCS(=O)(=O)/C=C\C=C/S(=O)(=O)CCCC | -8.6 | -32.6% | -84.3% | 9.28µM* | ? | -26.2
O=C(Cn1ccc2ccccc2c1=O)NCCC(=O)NC1CCN(Cc2ccccc2)CC1 | -4.0 | 1.1% | ? | 18.0% | ? | 10.7
COc1ccccc1NC(=O)CCNS(=O)(=O)c1ccc2c(c1)CC(C)N2C(=O)C1CC1 (stereo not drawn) | 6.9 | -7.6% | 1.4% | -7.5% | ? | -15.5
C[C@H](NC(=O)c1nc[nH]c1C(=O)N[C@@H](Cc1ccccc1)C(=O)OC(C)(C)C)c1ccccc1 | 8.5 | -0.8% | ? | 3.29µM* | ? | -3.1
O=C1CCC(=O)N1c1ccc(S(=O)(=O)Nc2ccc(Br)cc2)cc1 | 6.4 | 9.9% | -4.9% | 2.0% | 14.0% | 14.6
CCCc1nnc2c(N(C)S(=O)(=O)c3ccc(C)cc3)nc3ccccc3n12 | 0.7 | 17.5% | 10.4% | ? | 13.1µM* | -6.5
Cc1cc(C)cc(NC(=O)c2c(C)nc3ccccn23)c1 | 10.7 | -0.4% | -1.3% | -28.9% | 23.1% | 16.0
CC1=C(C#N)C(c2cn(-c3ccccc3)nc2-c2cccs2)C(C#N)=C(C)N1 | -9.3 | -1.0% | -19.0% | 1.65µM* | 43.7% | -5.4
Cc1ccc(-c2nn(-c3ccccc3)c3[nH]c(=O)c(CNCCN(C)C)cc23)cc1 | -1.2 | -3.4% | -0.7% | 4.65µM* | -9.6% | 7.0
CN(CCC1CCCCO1)C(=O)CCc1nnc(CCc2ccccc2)o1 (stereo not drawn) | 32.0* | 2.3% | 9.2% | 4.3% | 24.4% | 46.7*
O=C(N/N=C/c1ccccc1O)NC12CC3CC(CC(C3)C1)C2 | 46.2* | -3.1% | -6.4% | 1.17µM* | 2.62µM* | 139.0*
COc1cc(SC)ccc1C(=O)NCCCOC(C)C | 13.0* | 1.0% | -6.8% | 25.4% | ? | 13.7
CC1CCCC(NC(=O)CN2CCN(S(=O)(=O)c3cccs3)CC2)C1C (stereo not drawn) | . | 1.6% | . | ? | -16.7% | .
SMILES | CHX counter | SARS PLP yeast | NS1 function inh | Pf growth 48h | Pf growth 96h | Shiga inhibitor
Cc1cc(=O)[nH]c2c(C)c(N)ccc12 | -3.7 | -7.1% | 1.6% | 2.1% | ? | -3.4
COc1ccc(OC)c(S(=O)(=O)n2ccnc2C(C)C)c1 | -2.9 | -7.2% | -2.8% | 5.8% | -0.2% | .
CCc1ccc(C(=O)NNC(=S)Nc2ccc(S(N)(=O)=O)cc2)s1 | -2.9 | 4.5% | . | 20.1% | 17.2% | -7.7
COc1cccc(N(C(=O)Cn2nnc(-c3ccc(Cl)cc3)n2)C(C(=O)NCC2CCCO2)c2ccc(C)cc2)c1 (stereo not drawn) | -2.6 | 0.5% | 3.7% | -17.3% | ? | -14.1
CC(=O)Nc1cccc(OCC(=O)Nc2ccccc2)c1 | 46.8* | -1.2% | 9.7% | 204.7% | -5.0%[5.75 µM] | 114.5*
Cc1cc(C=C2C(=O)NC(=S)NC2=O)c(C)n1-c1ccc2c(c1)OCO2 | 38.6* | -9.8% | ? | -2.9% | ? | 23.6*
Cc1ccc(S(=O)(=O)N2CCN(C(=O)c3ccco3)CC2)cc1 | -4.2 | -4.1% | -9.8% | -5.4% | -3.9% | -5.6
CN(C)S(=O)(=O)c1ccc(Cl)c(NC(=O)COC(=O)C2CSC3(C)CCC(=O)N23)c1 (stereo not drawn) | -3.7 | 0.3% | -4.1% | 26.2% | 2.1% | -3.4
O=c1ccc(-c2ccccc2)nn1Cc1ccccc1F | 19.2 | 0.0% | -13.5% | -33.7% | 13.1µM* | 12.5
Cc1ccc(N(CC(O)Cn2c3ccccc3c3ccccc32)S(C)(=O)=O)c(C)c1 (stereo not drawn) | -6.4 | -19.7% | 1.4% | 4.65µM* | . | 14.4
COCCN(C(=O)C1CC1)c1nnc(-c2cccc(C)c2)s1 | 15.1* | 5.1% | -31.3% | 10.9% | -15.1% | 28.6
COc1cccc(CNCc2ccc(SC)cc2)c1OC | -1.2 | 29.9% | -10.4% | 12.0% | 55.1% | -2.7
CC(C)c1nc2sc(C(=O)O)c(N)c2c2c1CCCC2 | -2.9 | -0.7% | -0.3% | ? | 13.1µM* | -1.6
COc1cccc(Nc2cc(C)c3ccccc3n2)c1 | 24.8* | 0.9% | -10.6% | 6.1% | ? | 66.2*
COc1ccc(C(=O)Nc2nc(-c3cccs3)cs2)cc1 | 44.6* | . | -128.2% | -7.3% | . | 83.5*
COc1cc(CNCCc2ccccc2)ccc1OCc1ccc(Cl)nc1 | 8.8 | 9.7%[6.58 µM] | -7.6% | . | -100.4% | 34.6
Cc1cc(C)c2nc(NC(=O)c3ccco3)sc2c1 | 31.0* | 0.2% | -3.7% | 296.9% | 287.7% | 51.4*
